Assay results published in PubChem BioAssay AID1159580 (chemical genetic matrix, 2015).
Screen size: about 5,500 compounds; about 2,000 (36%) were called active. Not shown: some 18% with an inconclusive outcome. Rule as the data show it: active = normalized growth mostly below about 0.91 (no sharp cut-off); inconclusive = no clear call, values can overlap the other calls; inactive = mostly above about 0.92. Some of the results follow.

Test: chemical genetic growth profiling, strain panel (AID 1159580);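 also: tested at 20 µM; growth read once vehicle control cultures reached saturation at 30 °C; 1 = growth at the plate median or of vehicle wells; lower values mean less growth of the strain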
Conditions: S. cerevisiae deletion strains, growth OD

Measured: normalized growth

Cc1c(C)c(C)c(C(O)c2ccccc2)c(C)c1C (stereo unspecified)
inactive: locus YAR019C, strain CDC15, active compounds read low 1 | locus YBL105C, strain PKC1, active compounds read low 1.01 | locus YBR135W, strain CKS1, active compounds read low 1 | locus YBR136W, strain MEC1, active compounds read low 1 | locus YBR160W, strain CDC28, active compounds read low 1.01 | locus YDL017W, strain CDC7, active compounds read low 1.01 | locus YDL028C, strain MPS1, active compounds read low 1 | locus YDL101C, strain DUN1, active compounds read low 0.998 | locus YDL108W, strain KIN28, active compounds read low 1.01 | locus YDL132W, strain cdc53, active compounds read low 0.998 | locus YDL214C, strain PRR2, active compounds read low 0.858 | locus YDR052C, strain DBF4, active compounds read low 0.989 | locus YDR054C, strain cdc34, active compounds read low 0.991 | locus YDR226W, strain ADK1, active compounds read low 0.993 | locus YDR477W, strain SNF1, active compounds read low 0.846 | locus YER123W, strain YCK3, active compounds read low 0.786 | locus YER133W, strain GLC7, active compounds read low 0.843 | locus YFL009W, strain cdc4, active compounds read low 0.994 | locus YFL029C, strain CAK1, active compounds read low 1 | locus YFR003C, strain YPI1, active compounds read low 1 | locus YFR019W, strain FAB1, active compounds read low 0.868 | locus YFR028C, strain CDC14, active compounds read low 0.997 | locus YGR040W, strain KSS1, active compounds read low 0.862 | locus YGR052W, strain FMP48, active compounds read low 0.75 | locus YGR092W, strain DBF2, active compounds read low 0.703 | locus YHR079C, strain IRE1, active compounds read low 0.742 | locus YHR082C, strain KSP1, active compounds read low 0.779 | locus YHR205W, strain SCH9, active compounds read low 0.775 | locus YIL147C, strain SLN1, active compounds read low 1.01 | locus YJL095W, strain BCK1, active compounds read low 0.602 | locus YJL128C, strain PBS2, active compounds read low 0.914 | locus YJL157C, strain FAR1, active compounds read low 0.884 | locus YJR016C, strain ILV3, active compounds read low 1 | locus YJR066W, strain TOR1 (second series), active compounds read low 0.84 | locus YJR066W, strain TOR1, active compounds read low 0.817 | locus YKL048C, strain ELM1, active compounds read low 0.867 | locus YKL067W, strain YNK1, active compounds read low 0.873 | locus YKL101W, strain HSL1, active compounds read low 0.781 | locus YKL193C, strain SDS22, active compounds read low 1 | locus YKL203C, strain TOR2, active compounds read low 0.894 | locus YLR133W, strain CKI1, active compounds read low 0.873 | locus YLR403W, strain SFP1, active compounds read low 0.847 | locus YML070W, strain DAK1, active compounds read low 0.75 | locus YMR001C, strain CDC5, active compounds read low 1 | locus YMR205C, strain PFK2 (second series), active compounds read low 0.849 | locus YMR277W, strain FCP1, active compounds read low 1 | locus YNL006W, strain LST8, active compounds read low 1.01 | locus YNL020C, strain ARK1, active compounds read low 0.852 | locus YNL161W, strain CBK1, active compounds read low 1 | locus YNL183C, strain NPR1, active compounds read low 0.696 | locus YNL207W, strain RIO2, active compounds read low 1 | locus YNL222W, strain SSU72, active compounds read low 0.999 | locus YNL307C, strain MCK1 (second series), active compounds read low 0.785 | locus YOL078W, strain AVO1, active compounds read low 1 | locus YOL136C, strain PFK27, active compounds read low 0.84 | locus YOR061W, strain CKA2, active compounds read low 0.844 | locus YOR119C, strain RIO1, active compounds read low 0.915 | locus YOR231W, strain MKK1, active compounds read low 0.785 | locus YOR329C, strain SCD5, active compounds read low 1 | locus YPL031C, strain PHO85, active compounds read low 0.806 | locus YPL153C, strain RAD53, active compounds read low 0.783 | locus YPL204W, strain HRR25, active compounds read low 0.777 | locus YPL209C, strain IPL1, active compounds read low 1 | locus YPR025C, strain CCL1, active compounds read low 1.01 | locus YPR106W, strain ISR1, active compounds read low 0.977 | locus YPR111W, strain DBF20, active compounds read low 0.967 | strain NNK1, active compounds read low 0.972 | strain TSCII, active compounds read low 1
active: locus YHR030C, strain SLT2, active compounds read low 0.442 | locus YLR113W, strain HOG1, active compounds read low 0.609 | locus YPL256C, strain CLN2, active compounds read low 0.67
